The supplement of paper PMC10849652
Of roughly 7,900 targets only a part is listed; those with a hit were picked by preference. About 0.6% of all pairs of compound and target were hits.

What was measured:
Test in all cases: log2 fold change, soluble protein after heating vs DMSO (PISA); higher = thermal stabilisation; K562 cells, 10 uM, 30 min; active = over 0.2 and 3.5 SD of the protein, either way, in both replicates (recomputed)
IRAK-1-4 Inhibitor I = compound: C1COCCN1CCN2C3=CC=CC=C3N=C2NC(=O)C4=CC(=CC=C4)[N+](=O)[O-] [IRAK-1-4 Inhibitor I]
Procedure, shortened: (§1)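 K562 cells (2×10^6 cells/mL) were treated with 10 μM compound for 30 min, and aliquots were heated for 3 min over 48°C-58°C. Pooled aliquots were extracted in PBS with 0.5% NP-40 at 4°C, and the supernatant after 21,000xg for 90 min was measured by TMTpro 16plex LC-MS/MS with channel sums equalised. Reported thermal stability, relative to control samples and from duplicates, is a log2 fold change.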

ibrutinib = compound: C=CC(=O)N1CCC[C@@H](n2nc(-c3ccc(Oc4ccccc4)cc3)c3c(N)ncnc32)C1 [ibrutinib]
Procedure, shortened: as §1

[1] = compound: CC(=O)c1cnc2ccc(-c3cc(Cl)c(O)c(Cl)c3)nc2c1N[C@H]1CC[C@H](CN(C)C)CC1
Procedure, shortened: as §1

ralimetinib = compound: CC(C)(C)Cn1c(N)nc2ccc(-c3[nH]c(C(C)(C)C)nc3-c3ccc(F)cc3)nc21 [ralimetinib]
Procedure, shortened: as §1

[2] = compound: CC(C)(O)CC(=O)NCCn1ccc2ncnc(Nc3ccc(Oc4cccc(C(F)(F)F)c4)c(Cl)c3)c21
Procedure, shortened: as §1

[3] = compound: CC(C)C1=C2N=C(C=C(N2N=C1)NCC3=CC=CC=C3)NCCCCCCN
Procedure, shortened: as §1

[4] = compound: CC(C)C[C@@H](C=O)NC(=O)[C@H](CC(C)C)NC(=O)[C@H](CC(C)C)NC(=O)OCc1ccccc1
Procedure, shortened: as §1

pinometostat = compound: CC(C)N(C[C@H]1O[C@@H](n2cnc3c(N)ncnc32)[C@H](O)[C@@H]1O)[C@H]1C[C@@H](CCc2nc3cc(C(C)(C)C)ccc3[nH]2)C1 [pinometostat]
Procedure, shortened: as §1

[5] = compound: CC1=C(C(CC(=O)N1)C2=CC=C(C=C2)C(F)(F)F)C(=O)NC3=C(C=C4C(=C3)C=NN4)F
Procedure, shortened: as §1

[6] = compound: CC1=C(C2=C(C=C1)C(=O)C3=CC=CC=C3N2CCCN)C
Procedure, shortened: as §1

[7] = compound: CC1=C(C=C(C=C1)NC(=O)C2=CC(=CC=C2)C(C)(C)C#N)NC3=CC4=C(C=C3)N=CN(C4=O)C
Procedure, shortened: as §1

[8] = compound: CC1=C(C=C(C=C1)NC(=O)C2=CC(=CC=C2)N(C)C)NC(=O)C3=CC=C(C=C3)O
Procedure, shortened: as §1

[9] = compound: CC1=CC=C(C=C1)SC2=C3C=C(SC3=CN=C2)C(=O)N
Procedure, shortened: as §1

[10] = compound: CC1=NC(=CC=C1)C2=C(N=C(N2)C(C)(C)C)C3=CC4=NC=CN=C4C=C3
Procedure, shortened: as §1

Nexturastat A = compound: CCCCN(Cc1ccc(C(=O)NO)cc1)C(=O)Nc1ccccc1 [Nexturastat A]
Procedure, shortened: as §1

vemurafenib = compound: CCCS(=O)(=O)Nc1ccc(F)c(C(=O)c2c[nH]c3ncc(-c4ccc(Cl)cc4)cc23)c1F [vemurafenib]
Procedure, shortened: as §1

[11] = compound: CCCS(=O)(=O)Nc1ccc(F)c(C(=O)c2c[nH]c3ncc(Cl)cc23)c1F
Procedure, shortened: as §1

[12] = compound: CCCc1cc(C)[nH]c(=O)c1CNC(=O)c1cc(-c2ccnc(N3CCN(C)CC3)c2)cc2c1cnn2C(C)C
Procedure, shortened: as §1

givinostat = compound: CCN(CC)Cc1ccc2cc(COC(=O)Nc3ccc(C(=O)NO)cc3)ccc2c1 [givinostat]
Procedure, shortened: as §1

barasertib = compound: CCN(CCCOc1ccc2c(Nc3cc(CC(=O)Nc4cccc(F)c4)[nH]n3)ncnc2c1)CCOP(=O)(O)O [barasertib]
Procedure, shortened: as §1

Measured: log2 fold change

WDHD1 (UniProt O75717)
UniProt O75717, sequence (O75717 whole entry, looked up): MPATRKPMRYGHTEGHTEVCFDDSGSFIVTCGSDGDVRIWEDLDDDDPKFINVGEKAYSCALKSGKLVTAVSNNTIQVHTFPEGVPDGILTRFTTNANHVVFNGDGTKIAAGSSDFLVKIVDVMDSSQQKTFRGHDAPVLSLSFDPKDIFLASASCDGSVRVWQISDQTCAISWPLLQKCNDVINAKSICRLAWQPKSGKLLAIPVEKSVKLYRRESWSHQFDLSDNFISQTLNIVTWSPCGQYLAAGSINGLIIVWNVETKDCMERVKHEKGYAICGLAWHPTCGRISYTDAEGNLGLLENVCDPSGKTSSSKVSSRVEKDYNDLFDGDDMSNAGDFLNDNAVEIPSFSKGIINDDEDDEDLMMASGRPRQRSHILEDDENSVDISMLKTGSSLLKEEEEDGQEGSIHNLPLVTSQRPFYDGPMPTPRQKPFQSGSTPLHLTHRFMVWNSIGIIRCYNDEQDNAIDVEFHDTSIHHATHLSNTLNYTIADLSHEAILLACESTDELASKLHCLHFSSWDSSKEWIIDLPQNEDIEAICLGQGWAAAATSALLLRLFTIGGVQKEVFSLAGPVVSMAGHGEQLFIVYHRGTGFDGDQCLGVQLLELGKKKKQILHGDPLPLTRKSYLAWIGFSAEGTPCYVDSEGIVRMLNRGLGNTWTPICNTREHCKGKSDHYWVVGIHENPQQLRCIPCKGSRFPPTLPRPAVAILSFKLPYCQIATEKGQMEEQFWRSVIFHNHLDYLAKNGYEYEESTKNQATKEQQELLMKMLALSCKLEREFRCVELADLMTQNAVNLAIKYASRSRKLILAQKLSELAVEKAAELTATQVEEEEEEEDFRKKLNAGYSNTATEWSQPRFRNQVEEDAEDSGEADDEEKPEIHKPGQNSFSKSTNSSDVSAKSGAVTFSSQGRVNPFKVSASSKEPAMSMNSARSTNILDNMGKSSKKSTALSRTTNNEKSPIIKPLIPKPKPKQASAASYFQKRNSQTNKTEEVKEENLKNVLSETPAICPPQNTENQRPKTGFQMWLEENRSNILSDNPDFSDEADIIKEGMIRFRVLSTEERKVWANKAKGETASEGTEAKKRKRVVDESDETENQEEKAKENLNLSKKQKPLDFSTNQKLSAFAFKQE
inactive: IRAK-1-4 Inhibitor I -0.055 | ibrutinib 0.006 | [1] -0.087 | ralimetinib -0.038 | [2] -0.065 | [3] -0.125 | [4] 0 | pinometostat -0.03 | [5] -0.02 | [6] -0.063 | [7] 0.057 | [8] -0.043 | [9] 0.013 | [10] 0.072 | Nexturastat A -0.053 | vemurafenib 0.066 | [11] 0.095 | [12] 0.022 | givinostat 0.053 | barasertib 0.055

TRMT10C (UniProt Q7L0Y3)
inactive: IRAK-1-4 Inhibitor I 0.029 | ibrutinib 0.011 | [1] -0.07 | ralimetinib -0.06 | [2] -0.055 | [3] 0.012 | [4] 0.005 | pinometostat -0.021 | [5] 0.016 | [6] 0.014 | [7] 0.013 | [8] -0.051 | [9] 0.017 | [10] 0.007 | Nexturastat A -0.095 | vemurafenib 0.015 | [11] 0.042 | [12] -0.013 | givinostat -0.022 | barasertib 0.041

TMEM161A (UniProt Q9NX61)
UniProt Q9NX61, sequence (Q9NX61 whole entry, looked up): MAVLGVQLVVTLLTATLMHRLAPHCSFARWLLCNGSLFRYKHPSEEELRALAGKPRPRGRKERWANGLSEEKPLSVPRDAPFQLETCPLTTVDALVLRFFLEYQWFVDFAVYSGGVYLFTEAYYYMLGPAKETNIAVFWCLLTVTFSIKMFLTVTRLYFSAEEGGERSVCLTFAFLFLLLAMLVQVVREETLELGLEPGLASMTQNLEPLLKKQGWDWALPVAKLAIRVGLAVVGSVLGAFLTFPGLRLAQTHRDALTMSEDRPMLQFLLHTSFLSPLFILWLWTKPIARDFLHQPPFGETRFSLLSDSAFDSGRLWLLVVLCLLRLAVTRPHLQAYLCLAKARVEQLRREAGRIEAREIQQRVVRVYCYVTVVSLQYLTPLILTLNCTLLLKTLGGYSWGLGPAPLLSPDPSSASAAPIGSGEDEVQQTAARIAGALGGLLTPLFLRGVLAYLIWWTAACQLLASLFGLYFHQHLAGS
active: [3] -0.395
inactive: IRAK-1-4 Inhibitor I 0.03 | ibrutinib -0.015 | [1] 0.045 | ralimetinib -0.059 | [2] -0.17 | [4] -0.045 | pinometostat 0.121 | [5] -0.076 | [6] 0.071 | [7] -0.045 | [8] 0.12 | [9] 0.014 | [10] -0.012 | Nexturastat A -0.059 | vemurafenib 0.045 | [11] 0.225 | [12] -0.048 | givinostat 0.024 | barasertib -0.017

TNPO3 (UniProt Q9Y5L0)
inactive: IRAK-1-4 Inhibitor I -0.006 | ibrutinib -0.02 | [1] -0.014 | ralimetinib 0.024 | [2] -0.156 | [3] -0.154 | [4] -0.08 | pinometostat 0.006 | [5] 0.036 | [6] -0.02 | [7] 0.028 | [8] 0.004 | [9] 0.057 | [10] 0.003 | Nexturastat A -0.036 | vemurafenib 0.069 | [11] 0.08 | [12] 0.003 | givinostat 0.029 | barasertib 0.019

UBE2S (UniProt Q16763)
inactive: IRAK-1-4 Inhibitor I -0.065 | ibrutinib -0.035 | [1] -0.037 | ralimetinib 0.03 | [2] -0.034 | [3] 0.018 | [4] 0.125 | pinometostat -0.05 | [5] -0.004 | [6] -0.055 | [7] 0.024 | [8] -0.015 | [9] 0.004 | [10] 0.009 | Nexturastat A 0.057 | vemurafenib 0.013 | [11] 0.049 | [12] -0.007 | givinostat 0.044 | barasertib 0.03

VPS8 (UniProt Q8N3P4)
UniProt Q8N3P4, sequence (Q8N3P4 whole entry, looked up): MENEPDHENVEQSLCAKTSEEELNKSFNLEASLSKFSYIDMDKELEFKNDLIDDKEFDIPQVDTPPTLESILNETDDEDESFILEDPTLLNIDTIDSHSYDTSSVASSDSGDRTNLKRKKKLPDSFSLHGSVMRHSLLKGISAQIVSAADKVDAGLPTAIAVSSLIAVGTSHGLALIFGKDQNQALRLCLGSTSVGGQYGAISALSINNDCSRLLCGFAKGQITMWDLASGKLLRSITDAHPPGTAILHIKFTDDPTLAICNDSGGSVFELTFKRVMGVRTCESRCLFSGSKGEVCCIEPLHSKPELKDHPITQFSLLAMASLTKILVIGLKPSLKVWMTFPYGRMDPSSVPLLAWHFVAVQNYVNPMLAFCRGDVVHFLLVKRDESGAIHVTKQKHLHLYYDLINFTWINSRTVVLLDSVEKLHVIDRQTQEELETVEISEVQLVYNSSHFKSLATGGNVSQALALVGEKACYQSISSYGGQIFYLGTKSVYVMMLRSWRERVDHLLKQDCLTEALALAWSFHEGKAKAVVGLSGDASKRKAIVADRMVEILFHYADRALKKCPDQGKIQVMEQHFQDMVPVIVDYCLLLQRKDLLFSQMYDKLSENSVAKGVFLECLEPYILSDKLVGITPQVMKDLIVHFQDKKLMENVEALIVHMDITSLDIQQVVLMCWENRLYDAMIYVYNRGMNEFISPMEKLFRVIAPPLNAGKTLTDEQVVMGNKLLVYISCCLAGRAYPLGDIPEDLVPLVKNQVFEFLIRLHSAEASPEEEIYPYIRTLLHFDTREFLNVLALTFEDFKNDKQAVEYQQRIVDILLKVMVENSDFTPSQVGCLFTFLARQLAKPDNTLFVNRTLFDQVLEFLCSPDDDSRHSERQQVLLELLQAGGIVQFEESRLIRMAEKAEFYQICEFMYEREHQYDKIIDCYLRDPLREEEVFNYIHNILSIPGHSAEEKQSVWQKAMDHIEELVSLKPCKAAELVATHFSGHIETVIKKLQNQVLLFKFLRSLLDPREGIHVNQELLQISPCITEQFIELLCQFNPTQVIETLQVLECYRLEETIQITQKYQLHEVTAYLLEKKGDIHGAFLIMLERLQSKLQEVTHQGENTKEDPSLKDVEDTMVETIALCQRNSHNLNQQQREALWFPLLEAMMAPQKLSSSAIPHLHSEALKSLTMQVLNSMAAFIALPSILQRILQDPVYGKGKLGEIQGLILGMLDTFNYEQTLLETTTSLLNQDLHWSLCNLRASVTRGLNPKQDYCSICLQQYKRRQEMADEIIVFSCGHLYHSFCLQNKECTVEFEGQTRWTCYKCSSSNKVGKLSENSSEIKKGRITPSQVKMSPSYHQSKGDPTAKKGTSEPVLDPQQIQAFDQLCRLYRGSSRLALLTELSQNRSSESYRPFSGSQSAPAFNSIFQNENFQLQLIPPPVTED
inactive: IRAK-1-4 Inhibitor I -0.085 | ibrutinib -0.117 | [1] -0.004 | ralimetinib 0.088 | [2] -0.079 | [3] -0.254 | [4] 0.052 | pinometostat 0.039 | [5] 0.026 | [6] 0.015 | [7] -0.011 | [8] -0.003 | [9] -0.034 | [10] 0.058 | Nexturastat A 0.032 | vemurafenib 0.048 | [11] 0.126 | [12] -0.04 | givinostat 0.014 | barasertib 0.028

TRABD (UniProt Q9H4I3)
inactive: IRAK-1-4 Inhibitor I -0.046 | ibrutinib 0.007 | [1] -0.032 | ralimetinib 0.073 | [2] 0.277 | [4] 0.045 | pinometostat 0.018 | [5] -0.005 | [6] -0.005 | [7] 0.014 | [8] -0.017 | [9] -0.005 | [10] -0.133 | Nexturastat A -0.03 | vemurafenib 0.125 | [11] -0.06 | [12] 0.147 | givinostat -0.041 | barasertib 0.031
active: [3] 0.416

TRMT10A (UniProt Q8TBZ6)
UniProt Q8TBZ6, sequence (Q8TBZ6 whole entry, looked up): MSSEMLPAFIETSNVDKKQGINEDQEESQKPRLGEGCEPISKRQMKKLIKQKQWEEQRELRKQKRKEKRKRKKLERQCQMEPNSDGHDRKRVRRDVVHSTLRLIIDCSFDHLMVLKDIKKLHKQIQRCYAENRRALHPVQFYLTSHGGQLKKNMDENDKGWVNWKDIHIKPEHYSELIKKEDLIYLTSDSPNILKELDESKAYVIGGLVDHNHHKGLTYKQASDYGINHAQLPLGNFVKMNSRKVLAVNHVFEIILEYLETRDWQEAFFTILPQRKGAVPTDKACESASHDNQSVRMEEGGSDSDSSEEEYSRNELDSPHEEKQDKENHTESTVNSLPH
inactive: IRAK-1-4 Inhibitor I 0.056 | ibrutinib -0.009 | [1] -0.065 | ralimetinib -0.006 | [2] -0.107 | [3] -0.075 | [4] -0.01 | pinometostat 0.042 | [5] 0.02 | [6] 0.066 | [7] 0.006 | [8] -0.004 | [9] 0.063 | [10] 0.031 | Nexturastat A -0.079 | vemurafenib 0.014 | [11] -0.017 | [12] -0.011 | givinostat -0.004 | barasertib -0.019

VPS28 (UniProt Q9UK41)
inactive: IRAK-1-4 Inhibitor I -0.052 | ibrutinib 0.058 | [1] -0.018 | ralimetinib -0.051 | [2] -0.13 | [3] -0.189 | [4] 0.027 | pinometostat 0.059 | [5] 0.075 | [6] 0.04 | [7] 0.029 | [8] -0.044 | [9] 0.055 | [10] 0.004 | Nexturastat A -0.018 | vemurafenib 0.041 | [11] -0.008 | [12] -0.074 | givinostat -0.024 | barasertib 0.061

VPS39 (UniProt Q96JC1)
UniProt Q96JC1, sequence (Q96JC1 whole entry, looked up): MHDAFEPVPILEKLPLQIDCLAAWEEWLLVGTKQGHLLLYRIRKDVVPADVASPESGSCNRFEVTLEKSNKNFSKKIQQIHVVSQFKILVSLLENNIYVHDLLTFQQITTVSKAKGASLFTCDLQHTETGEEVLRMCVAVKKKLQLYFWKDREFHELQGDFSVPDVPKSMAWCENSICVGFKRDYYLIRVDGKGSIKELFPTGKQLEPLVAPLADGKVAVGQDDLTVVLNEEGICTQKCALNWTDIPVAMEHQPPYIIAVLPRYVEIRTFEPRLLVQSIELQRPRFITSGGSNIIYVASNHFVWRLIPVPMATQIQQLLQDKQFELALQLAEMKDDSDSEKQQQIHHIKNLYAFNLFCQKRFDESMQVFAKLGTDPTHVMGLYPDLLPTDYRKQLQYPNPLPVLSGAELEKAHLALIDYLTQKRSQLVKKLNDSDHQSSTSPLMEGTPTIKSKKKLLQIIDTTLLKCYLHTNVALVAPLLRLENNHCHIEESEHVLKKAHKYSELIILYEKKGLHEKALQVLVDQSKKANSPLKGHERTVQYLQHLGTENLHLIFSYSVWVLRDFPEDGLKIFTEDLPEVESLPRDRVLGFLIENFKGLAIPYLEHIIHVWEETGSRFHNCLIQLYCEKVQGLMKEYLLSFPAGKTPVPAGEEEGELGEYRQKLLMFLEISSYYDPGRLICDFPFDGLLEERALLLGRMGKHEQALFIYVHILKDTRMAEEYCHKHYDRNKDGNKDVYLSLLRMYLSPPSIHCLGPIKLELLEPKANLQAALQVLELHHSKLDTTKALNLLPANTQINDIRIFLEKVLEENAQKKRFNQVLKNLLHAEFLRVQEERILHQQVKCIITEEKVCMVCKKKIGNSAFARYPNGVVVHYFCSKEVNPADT
inactive: IRAK-1-4 Inhibitor I -0.055 | ibrutinib -0.015 | [1] -0.036 | ralimetinib -0.018 | [2] -0.039 | [3] -0.265 | [4] 0.031 | pinometostat 0.032 | [5] -0.027 | [6] 0.008 | [7] 0.049 | [8] -0.015 | [9] 0.011 | [10] 0.031 | Nexturastat A 0.014 | vemurafenib 0.041 | [11] 0.059 | [12] -0.029 | givinostat 0.019 | barasertib 0.053

USP15 (UniProt Q9Y4E8)
inactive: IRAK-1-4 Inhibitor I -0.028 | ibrutinib -0.034 | [1] 0.008 | ralimetinib -0.004 | [2] -0.067 | [3] -0.154 | [4] 0.012 | pinometostat 0.012 | [5] 0 | [6] -0.019 | [7] 0.025 | [8] -0.044 | [9] 0.023 | [10] 0.027 | Nexturastat A -0.001 | vemurafenib 0.04 | [11] 0.053 | [12] 0.041 | givinostat 0.025 | barasertib 0.06

WASHC3 (UniProt Q9Y3C0)
inactive: IRAK-1-4 Inhibitor I 0.096 | ibrutinib 0.015 | [1] 0.023 | ralimetinib -0.033 | [2] 0.024 | [3] -0.166 | [4] -0.041 | pinometostat -0.074 | [5] 0.059 | [6] 0.032 | [7] 0.011 | [8] 0.015 | [9] 0.049 | [10] -0.008 | Nexturastat A -0.051 | vemurafenib 0.005 | [11] -0.006 | [12] -0.08 | givinostat 0.004 | barasertib 0.017

TNPO2 (UniProt O14787)
active: [3] -0.339
inactive: IRAK-1-4 Inhibitor I -0.088 | ibrutinib -0.023 | [1] -0.051 | ralimetinib 0.027 | [2] -0.138 | [4] -0.042 | pinometostat 0.012 | [5] 0.023 | [6] -0.171 | [7] 0.052 | [8] -0.01 | [9] 0.073 | [10] 0.015 | Nexturastat A 0.021 | vemurafenib 0.061 | [11] 0.11 | [12] 0.007 | givinostat 0.083 | barasertib 0.054

VPS37A (UniProt Q8NEZ2)
inactive: IRAK-1-4 Inhibitor I 0.045 | ibrutinib -0.011 | [1] -0.07 | ralimetinib 0.053 | [2] -0.025 | [3] -0.143 | [4] 0.094 | pinometostat 0.045 | [5] -0.047 | [6] -0.066 | [7] -0.015 | [8] -0.171 | [9] 0.019 | [10] 0.001 | Nexturastat A -0.048 | vemurafenib 0.128 | [11] 0.054 | [12] 0.014 | givinostat 0.14 | barasertib 0.076

VPS52 (UniProt Q8N1B4)
UniProt Q8N1B4, sequence (Q8N1B4 whole entry, looked up): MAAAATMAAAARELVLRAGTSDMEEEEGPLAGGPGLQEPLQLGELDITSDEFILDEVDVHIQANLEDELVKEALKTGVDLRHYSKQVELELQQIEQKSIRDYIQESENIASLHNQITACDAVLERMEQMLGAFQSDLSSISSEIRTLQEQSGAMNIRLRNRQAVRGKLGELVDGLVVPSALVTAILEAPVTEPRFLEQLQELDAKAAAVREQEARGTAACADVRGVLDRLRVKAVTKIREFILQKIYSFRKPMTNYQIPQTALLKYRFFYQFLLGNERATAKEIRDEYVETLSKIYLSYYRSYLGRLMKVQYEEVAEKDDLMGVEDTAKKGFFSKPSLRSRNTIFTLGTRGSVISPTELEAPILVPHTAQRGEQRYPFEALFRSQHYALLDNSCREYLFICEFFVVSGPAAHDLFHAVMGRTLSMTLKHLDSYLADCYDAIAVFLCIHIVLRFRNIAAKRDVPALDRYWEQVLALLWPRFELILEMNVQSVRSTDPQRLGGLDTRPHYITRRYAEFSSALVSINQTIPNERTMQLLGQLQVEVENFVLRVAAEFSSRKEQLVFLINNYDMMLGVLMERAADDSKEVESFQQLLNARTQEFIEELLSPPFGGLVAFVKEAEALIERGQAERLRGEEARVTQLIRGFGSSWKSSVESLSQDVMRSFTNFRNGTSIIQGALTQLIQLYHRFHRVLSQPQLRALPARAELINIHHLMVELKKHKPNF
inactive: IRAK-1-4 Inhibitor I -0.057 | ibrutinib 0.068 | [1] 0 | ralimetinib 0.05 | [2] -0.161 | [3] -0.02 | [4] 0.088 | pinometostat 0.048 | [5] -0.018 | [6] 0.142 | [7] -0.071 | [8] -0.001 | [9] -0.009 | [10] 0.005 | Nexturastat A 0.079 | vemurafenib 0.023 | [11] 0.006 | [12] 0.048 | givinostat -0.004 | barasertib 0.054

VPS13B (UniProt Q7Z7G8)
active: [3] -0.241
inactive: IRAK-1-4 Inhibitor I 0.05 | ibrutinib -0.013 | [1] -0.016 | ralimetinib -0.042 | [2] -0.06 | [4] 0.121 | pinometostat 0.007 | [5] 0.03 | [6] 0.015 | [7] 0.02 | [8] -0.028 | [9] 0.06 | [10] 0.057 | Nexturastat A -0.011 | vemurafenib 0.008 | [11] -0.011 | [12] -0.008 | givinostat 0.002 | barasertib 0.002
